Source: PubChem BioAssay
Lassa entry inh: blocks Lassa virus binding to or entry into cells; actives 1.2% (n = 300,000); Lassa virus pseudotype entry inhibition, cell reporter; AID 540256; Potency, µM (highest dose often 37.9 µM), for inactives: at the highest dose activity change, negative = inhibition, hits mostly inhibitors; calls by dose curve; tested in HEK293 cells; further: potency means the concentration at half of the fitted maximal effect; on the % scale 0 is the no-effect control and ±100 the full control effect; nearly all actives have a fitted effect of over 50% in size
SARS PLpro yeast: inhibitors of SARS-CoV papain-like protease in yeast; S. cerevisiae expressing SARS-CoV PLpro, growth rescue; Potency, µM (highest dose often 32.9 µM), for the others: at the highest dose activity, positive = growth rescue, most hits filed as activators; actives 0.19% (n = 330,000); calls by dose curve; further: potency means the concentration at half of the fitted maximal effect; 0% is about no effect; nearly all actives have a fitted effect of over 55% in size
HCV inh: blocks hepatitis C virus; Potency, µM (highest dose often 41.8 µM), inactives show at the highest dose activity change, negative = inhibition, hits mostly inhibitors; Huh7.5.1 HCVcc-Cre infection, luciferase reporter, 44 h; actives 3.4% (n = 340,000); AID 651820; active means well fitted inhibition curve with a large enough effect; inconclusive means small, poorly fitted or top-dose-only effect, or another doubt; inactive means no such curve, though single readings can be large or run the other way; further: potency means the concentration at half of the fitted maximal effect; on the % scale 0 is the no-effect control and ±100 the full control effect
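Cells seeded at 1,000/well and cultured 4 h, then compounds added followed by HCVcc-Cre virus (~0.5 moi). After 44 h further culture, luciferase substrate was added, plates held 15 min at room temperature, and luminescence read for 15 sec.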
FMDV inh: foot and mouth disease virus antiviral activity; FMDV antiviral cell-based qHTS; Potency, µM (series often up to 57.9 µM), for the others: at the top dose activity change, negative = inhibition, most hits filed as inhibitors; actives 1.2% (n = 410,000); calls by dose curve; tested in HEK293T cells; further: read-out not given here; potency means the concentration at half of the fitted maximal effect; on the % scale 0 is the no-effect control and ±100 the full control effect; nearly all actives have a fitted effect of over 45% in size
HCMV inh: inhibitors of human cytomegalovirus | activity change, negative = inhibition, % at 57.5 µM | HFF cells, HCMV-luciferase reporter, 72 h; stronger effect = lower value | AID 1259415 | actives 4.5% (n = 410,000); in the data active means activity change below about -60%; inconclusive means no clear call, values can overlap the other calls; inactive means above about -39%; further: on the % scale 0 is the no-effect control and ±100 the full control effect
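Inhibition of viral replication was scored as loss of reporter luminescence in HFFs infected with HCMV-luciferase (MOI 1 PFU/cell) for 72 h; compounds tested at 2 doses, normalized to buffer and Salinomycin controls.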
MARV entry inh: blocks Marburg virus binding to or entry into cells; actives 1.8% (n = 300,000); Potency, µM (doses to about 37.8 µM), for the others: top-dose activity change, negative = inhibition, hits mostly inhibitors; Marburg virus pseudotyped entry inhibition, cell reporter; AID 540276; calls by dose curve; tested in HEK293 cells; further: potency means the concentration at half of the fitted maximal effect; on the % scale 0 is the no-effect control and ±100 the full control effect
* marks the source's active call; other numbers are inactive results; ? = inconclusive; . = no result shown; + = active, no number; [ ] = dose if it differs, or a comment. Shown are actives, neighbours in structure and some others; about 8% of the full set was active somewhere.

SMILES	Lassa entry inh	SARS PLpro yeast	HCV inh	FMDV inh	HCMV inh	MARV entry inh
Cc1nc(-c2cccc(NC(=O)c3cccs3)c2)cs1	3.7%	-41.2%	?	-3.9%	18.8	12.9%[46.1 µM]
COc1ccc(NC(=O)/C=C\C(=O)N(c2ccc(C(C)C)cc2)C(C(=O)NCc2ccco2)c2ccc(F)cc2)cc1 (stereo unspecified)	?	.	.	0.0%	?	.
Cc1nc(S[C@@H]2C=CS(=O)(=O)C2)n[nH]1	.	.	.	.	.	0.1%
CCN(CC)C(=O)CS(=O)(=O)CC(=O)Nc1cc(OCCOC)c(Cl)cc1Cl	-6.8%[46.1 µM]	0.2%	-20.2%	-5.8%	-6.9	17.8%[46.1 µM]
CCOC(=O)Cc1ccc(NC(=O)Nc2cccc(OCc3cc(=O)n4cc(C)ccc4n3)c2)cc1	-16.1%[46.1 µM]	.	.	-11.7%	27.9	.
Cc1ccc(N(C)C(=O)c2cnc(N3CCOCC3)c3ccccc23)cc1C	?	.	.	-13.1%	-3.7	.
O=CNc1ccc2c3c(cccc13)-c1ccccc1-2	-3.1%	.	2.82µM*	52.6%	34.2	14.2%
COc1ccc(OC)c(C2C=C(c3ccc(C)c(C)c3)Nc3nnnn32)c1 (stereo unspecified)	5.01µM*	-8.2%	?	-26.2%	23.8	?
O=C(N/N=C/c1ccoc1)c1ccc(Br)cc1	.	-2.1%	5.5%	23.7%	-17.1	.
Cc1ccc(NC(=O)/C=C/c2ccc([N+](=O)[O-])s2)cc1	10µM*	-0.6%	?	0.0%	-96.1*	14.1µM*
Cc1cc(NCC2CCCCC2)nc2ccccc12	.	0.9%	?	-2.1%	-3.8	1µM*
O=C(COc1ccccc1F)Nc1ccc(OCc2cc(=O)n3ccccc3n2)cc1	?	.	.	15.9%	-61.1*	.
COc1ccc(/C=C/C(=O)N2CCN(c3ccccc3)CC2)cc1S(=O)(=O)N1CCOCC1	?	2.5%	31.6µM*	14.1µM*	?	-15.9%[46.1 µM]
Cc1ccc2nc(NC(=S)NC(=O)c3ccco3)sc2c1	?	-4.1%	-27.0%	42.0%	27.4	3.9%
CCOC(=O)c1cn(-c2ccc([N+](=O)[O-])cc2)c2cc(Cl)c([N+](=O)[O-])cc2c1=O	?	5.4%	18.2%	-22.3%	-18.2	29.8%
CCC(=O)Nc1ccc(-c2ccc(N3CCC(C)CC3)nn2)cc1	.	-1.6%	-9.7%	17.7%	.	.
Cc1ccc(-n2c(SCC(=O)NNC(=S)Nc3ccccc3)nc3ccccc3c2=O)cc1	0.7%	0.6%	0.1%	-14.8%	?	8.91µM*
OC1(C#Cc2c(-c3ccsc3)oc3ccc(N4CCOCC4)cc23)CCCCC1	.	.	5.62µM*	-32.5%	50.6	.
Cc1ccc(C(=O)OCC(=O)N2CCc3ccccc32)cc1	?	-3.3%	13.6%	78.6%	-8.5	-8.6%[46.1 µM]
CCc1cc2c(SCC(=O)NC3CC3)ncnc2s1	-14.7%	-9.5%	17.0%	-12.9%	?	9.0%
OC(CCN1CCCCC1)(c1ccccc1)C1CC2C=CC1C2 (stereo unspecified)	?	.	.	.	.	6.51µM*
COc1cc(NC(=O)C2CCN(c3cnccn3)CC2)cc(OC)c1OC	.	?	2.9%	-15.8%	?	.
CCCn1nc(C(=O)N2CCN(S(=O)(=O)c3ccc(C)c(C)c3)CC2)c2ccccc2c1=O	.	-1.8%	14.1µM*	?	-10.7	.
O=C(NCc1ccccc1)C1CCN(S(=O)(=O)c2ccc(N3CCCC3=O)cc2)CC1	?	1.4%	?	-20.9%	-14.2	?
Cc1ccc(-c2c[nH]c(=S)n2-c2ccccc2F)cc1	?	7.0%	10.4%	-9.8%	-64.5*	6.1%[46.1 µM]
SMILES	Lassa entry inh	SARS PLpro yeast	HCV inh	FMDV inh	HCMV inh	MARV entry inh
Cc1ccc(-n2nc(C)c(C(=O)Nc3cccc(C(=O)NC4CC4)c3)n2)c(C)c1	.	-5.3%	11.2µM*	28.2µM*	?	.
CC(C)Oc1ccc(C(=O)NC(=S)Nc2ccc(CN3CCOCC3)cc2)cc1	-11.5%	10.3%	?	?	0.0	?
Cc1nc2c(-c3ccccc3)c(C)nn2c(C)c1CCC(=O)NCc1ccco1	.	1.7%	5.0%	-26.1%	-97.6*	3.1%
Cc1cc(-c2ccccc2)nc(SCC(=O)c2cccc([N+](=O)[O-])c2)n1	?	0.5%	12.6µM*	?	7.6	-23.8%
COc1ccccc1Nc1nc(-c2ccc3c(c2)NC(=O)CO3)cs1	.	-2.5%	10µM*	?	-63.7*	.
Cc1c(NC(=O)OCCSc2nc(N(C)C)nc(N(C)C)n2)sc(=S)n1C	-13.2%	.	14.1µM*	.	?	-15.5%
CCCSc1nnc(NC(=O)Nc2ccccc2OC)s1	.	-0.9%	-4.3%	40.5%	-39.7	.
CC(=O)N1c2ccc(C)cc2C(c2ccccc2)CC1C (stereo unspecified)	?	-4.5%	2.4%	-7.2%	196.9	6.31µM*
CCCCOc1ccc(N(CC(=O)NC2CCCC2)C(=O)CCC(=O)Nc2ccccn2)cc1	-4.9%	18.1%	10.5%	-8.9%	13.4	?
CCn1c(O)c(N=NC(=O)CNC(=O)Cc2ccccc2)c2ccccc21	10.5%[46.1 µM]	-0.4%	-15.1%	-2.2%	-1.1	0.3%[46.1 µM]
Clc1ccc(-n2ncc3c(N4CCCCCC4)ncnc32)cc1	.	2.0%	-4.9%	?	-79.4*	.
COc1cccc(C2CC(c3c(-c4ccccc4)c4cc(Cl)ccc4[nH]c3=O)=NN2S(C)(=O)=O)c1OC (stereo unspecified)	?	-5.8%	11.2µM*	?	-6.3	?
CCn1c(SCC(=O)Nc2nc3ccc(C)cc3s2)nc2c(c1=O)SC(C)C2 (stereo unspecified)	-27.5%	-4.6%	7.94µM*	?	.	?
CC(=O)NCc1ccc(C(=O)CCl)cc1	-8.3%[46.1 µM]	4.3%	?	31.6µM*	-23.0	18.2%[46.1 µM]
Clc1ccccc1CN(Cc1ccco1)Cc1nnnn1C1CCCC1	-8.2%	.	10µM*	-27.1%	10.2	-11.0%
Cc1ccc(C)c(NC(=O)Cn2c(=O)n(Cc3nc(C)no3)c(=O)c3cc4c(cc32)OCO4)c1	5.1%[46.1 µM]	.	.	-14.4%	6.7	.
Cc1ccc(CN2CCCn3nc(C(=O)NCCc4cccc(C)c4)cc3C2=O)cc1	-14.1%[46.1 µM]	.	.	1.0%	1.1	.
CCOC(=O)c1c(NC(=O)c2ccc(S(=O)(=O)N3CCCC(C)C3)cc2)sc2c1CC(C)(C)NC2(C)C (stereo unspecified)	?	.	.	-20.8%	-33.1	.
O=C(NC1CCCC1)c1cccc(S(=O)(=O)N2CCOCC2)c1	.	1.7%	-1.1%	0.0%	-102.8*	.
CC(C)c1ccc(NC(=O)c2ccc(NS(C)(=O)=O)cc2)cc1	-9.3%	0.2%	6.31µM*	-6.1%	-5.2	?
NS(=O)(=O)c1ccc(S(=O)(=O)N(CCc2ccccc2)Cc2ccccn2)cc1	.	3.55µM*	14.0%	-16.1%	5.5	.
